SKKanGAS inh: S. pyogenes SKKanGAS growth inhibitors in kanamycin, primary screen, streptokinase expression inhibitor project, SKKanGAS strain, BacTiter-Glo luminescence | 6 h | inhibition, % at 7.5 µM | actives 1.3% (n = 300,000) | AID 1662, 2009;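 active means mean replicate score, as percent of positive control median, at least 50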;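 further: strain carries kanamycin resistance gene driven by streptokinase promoter and grows in 40 µg/ml kanamycin; loss of luminescence reflects streptokinase promoter inhibition or plain growth inhibition; 0% = median of DMSO wells and 100% = positive control at its reference dose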
tim23-1 inh: growth inhibitors of tim23-1 mutant yeast, primary screen, luminescence, uHTS | actives 1.3% (n = 330,000) | S. cerevisiae tim23-1 growth, BacTiter-Glo luminescence, 24 h | inhibition, % at 20 µM | AID 463212, 2010;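 active means growth inhibition of the mutant yeast at or above 50%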;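 further: temperature-sensitive mutant grown at 25 °C; plate controls were DMSO-treated mutant yeast for no effect and medium wells lacking yeast for full effect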
NLRP3 yeast inh: NALP3 inflammasome inhibitors in reconstituted yeast, primary screen, luminescence, uHTS. Yeast reconstituted NLRP3/ASC/caspase-1, beta-gal luminescence, 24 h. inhibition, % at 10 µM. actives 0.39% (n = 330,000);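 active means inhibition of 50% or more; inactive means inhibition below 50%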;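 further: plate controls were induced DMSO wells for no effect and uninduced yeast grown without galactose for full effect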
tim10-1 inh: growth inhibitors of tim10-1 mutant yeast, primary screen, luminescence, uHTS. actives 2.2% (n = 330,000). inhibition, % at 20 µM. S. cerevisiae tim10-1 ts strain growth, BacTiter-Glo, 24 h. AID 463190, 2010;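 active means inhibition of at least 40%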;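 further: mutant grown at 25 °C; 0% = DMSO wells with yeast and 100% = wells holding no yeast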
NALP1 inh: NALP1 inflammasome inhibitors in reconstituted yeast, colorimetric, S. cerevisiae, triplicate retest. actives 0.61% (n = 280,000). inhibition, % at 10 µM. AID 2071, 2009. S. cerevisiae NALP1/ASC/caspase-1 growth, X-gal OD620, 72 h; in the data active means inhibition mostly above about 24%, no sharp cut-off; inactive means mostly below about 32%
TIM10 inh: growth inhibitors of isogenic TIM10 control yeast, primary screen, counter-screen for tim10-1 yeast inhibitor project, luminescence, uHTS; S. cerevisiae TIM10 strain growth, BacTiter-Glo luminescence, 24 h; inhibition, % at 10 µM; actives 1.4% (n = 330,000);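 active means inhibition of 40% or more at the single tested concentration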;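 further: wild-type TIM10 isogenic control strain grown at permissive 25 °C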
TIM10 conf: growth inhibitors of wild-type TIM10 yeast, confirmation, counter-screen for tim10-1 synthetic lethality project, single concentration, luminescence, S. cerevisiae | S. cerevisiae tim10 strain growth, BacTiter-Glo luminescence, 24 h | inhibition, % at 10 µM | actives 63% (n = 4,600) | shares compounds with TIM10 inh;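 active means inhibition of yeast growth at or above a set limit in either of two replicates at 10 µM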;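 further: this counterscreen used the strain with wild-type TIM10; 0% = yeast with DMSO and 100% = medium wells lacking yeast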
* marks the source's active call; other numbers are inactive results. The list is not random: actives were taken first. Their share in the collection is about 4.9%.

Screening O=C(Nc1cccc(-c2csc(-c3ccccc3)n2)c1)c1cccs1 returned SKKanGAS inh -0.3, tim23-1 inh 31.1, NLRP3 yeast inh 13.6, tim10-1 inh 18.5, NALP1 inh -8.3, TIM10 inh 40.5* and TIM10 conf 32.4*.
Screening Cc1ccc(NC(=O)C(OC(=O)c2cc(C)oc2C)c2ccccc2)cc1 (configuration not stated) returned SKKanGAS inh 4.9, tim23-1 inh 20.8, NLRP3 yeast inh 3.9, tim10-1 inh 26.1, NALP1 inh 15.6 and TIM10 inh 14.0.
Screening CCOC(=O)C1=C(C)N(CCCC(=O)O)C(=O)NC1c1ccc2ccccc2c1 (configuration not stated) returned SKKanGAS inh -1.6, tim23-1 inh 13.2, NLRP3 yeast inh 9.8, tim10-1 inh 3.6 and TIM10 inh 9.3.
For Cc1ccc(CSc2nnc(-c3ccncc3)n2N)cc1 the results were SKKanGAS inh 3.7, tim23-1 inh 1.7, NLRP3 yeast inh 10.7, tim10-1 inh -7.7, NALP1 inh 21.3, TIM10 inh 41.9* and TIM10 conf 8.4.
O=[N+]([O-])c1cccc(S(=O)(=O)Nc2nc3ccccc3nc2Nc2cccc(S(=O)(=O)N3CCCCC3)c2)c1 was read as SKKanGAS inh 24.6 and NALP1 inh 27.1.
Screening COc1ccc(CCCC(=O)N/N=C/c2cccc(OC)c2O)cc1C returned SKKanGAS inh 75.3*, tim23-1 inh 34.8, NLRP3 yeast inh 12.9, tim10-1 inh 6.5, NALP1 inh 9.4, TIM10 inh 55.3* and TIM10 conf -10.1.
COc1cccc(C(=O)Nn2c(-c3cccs3)nc3ccccc3c2=O)c1OC was read as SKKanGAS inh -10.8, tim23-1 inh 23.1, NLRP3 yeast inh 18.1, tim10-1 inh 33.0, NALP1 inh 27.9, TIM10 inh 41.1* and TIM10 conf 34.8*.
`O=C1c2ccccc2C(=O)c2c1cccc2N1CCCC1` gave SKKanGAS inh 14.6 and NALP1 inh 21.9.
`Cc1ccc(-c2nnc(N(C)C(=O)c3cccnc3)s2)cc1` gave SKKanGAS inh -2.6, tim23-1 inh 45.8, NLRP3 yeast inh 37.4, tim10-1 inh 13.9, NALP1 inh 41.2*, TIM10 inh 42.4* and TIM10 conf 7.7.
Cc1cc(C)n(-c2nc3ccccc3nc2N2CCC(C)CC2)n1 was read as SKKanGAS inh -7.2, tim23-1 inh 23.9, NLRP3 yeast inh 15.9, tim10-1 inh 25.3, NALP1 inh 2.9, TIM10 inh 42.3* and TIM10 conf 17.9.
Screening COc1cccc(OC)c1C(=O)Nc1ccc2c(c1)N(S(=O)(=O)c1cccs1)CCC2 returned SKKanGAS inh -7.5, tim23-1 inh 15.4, NLRP3 yeast inh 3.1, tim10-1 inh 19.4, NALP1 inh 17.3 and TIM10 inh 16.2.
Oc1cccnc1SCc1ccccc1 was read as SKKanGAS inh 13.3, tim23-1 inh 9.1, NLRP3 yeast inh 5.2, tim10-1 inh -23.3 and TIM10 inh -3.1.
Screening CC(C)c1nc(SCC(=O)N2CCCC2)c2c(=O)n(C)c(=O)n(C)c2n1 returned SKKanGAS inh 0.1, tim23-1 inh 15.0, NLRP3 yeast inh 12.7, tim10-1 inh -1.1 and TIM10 inh -2.7.
`COc1ccc(Nc2ccc([N+](=O)[O-])cn2)cc1` gave SKKanGAS inh 2.6, tim23-1 inh 18.9, NLRP3 yeast inh 37.9, tim10-1 inh 3.9, NALP1 inh -11.2 and TIM10 inh -3.9.

High-throughput results as filed in PubChem.
